Screens as filed in PubChem BioAssay.
Shown are actives, neighbours in structure and some others; about 32% of the full set was active somewhere.
PostGolgi ctrl = growth inhibition of yeast control strain, primary screen, counter-screen for post-Golgi transport modulator project. AID 738, 2007. inhibition, % at 10 µM. actives 5% (n = 98,000). efflux-deficient yeast background strain, growth absorbance A615, 16 h
CYP2C9 act = human CYP2C9 activators, primary screen, biochemical, luminescence | Cytochrome P450 2C9 (Homo sapiens), P11712 | actives 1.4% (n = 96,000) | activation factor at 5 µM | recombinant CYP2C9, luciferin-H conversion; hits give high values; factor 1 = untreated enzyme, 0 = blocked;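 active = activation factor of 2 or more for CYP2C9 at a 5 µM dose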;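 also: 0 = sulfaphenazole-blocked wells and 1 = vehicle-only wells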
Target sequence (P11712 whole entry, looked up): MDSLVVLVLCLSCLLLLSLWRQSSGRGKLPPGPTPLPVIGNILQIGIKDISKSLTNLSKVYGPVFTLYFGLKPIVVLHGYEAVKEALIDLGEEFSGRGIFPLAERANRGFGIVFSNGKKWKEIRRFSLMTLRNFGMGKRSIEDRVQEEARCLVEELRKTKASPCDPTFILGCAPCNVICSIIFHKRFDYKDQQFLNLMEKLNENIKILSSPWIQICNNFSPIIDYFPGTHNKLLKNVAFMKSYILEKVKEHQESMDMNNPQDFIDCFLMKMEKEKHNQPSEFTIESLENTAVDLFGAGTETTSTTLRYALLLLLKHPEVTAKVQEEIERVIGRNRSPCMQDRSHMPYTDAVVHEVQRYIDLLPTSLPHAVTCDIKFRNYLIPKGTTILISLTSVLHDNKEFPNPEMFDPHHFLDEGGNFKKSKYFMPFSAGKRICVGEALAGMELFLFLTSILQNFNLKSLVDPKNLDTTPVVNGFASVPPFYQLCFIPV
PostGolgi yeast = phenotypic screen on post-Golgi transport, primary screen; post-Golgi transport phenotypic cell assay; inhibition, % at 10 µM; actives 0.9% (n = 98,000); AID 739, 2007;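 also: yeast cells grown in 1536-well plates; yeast grown about 18 h at 30C before absorbance read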
CYP2C19 inhib = blockers of cytochrome P450 2C19 activity – biochemical, luminescence, ADME assay, primary screen; P33261; CYP2C19 Supersomes, luciferin-H EGE luminescence, 30 min; inhibition, % at 5 µM; actives 21% (n = 96,000);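 active = CYP2C19 inhibition above a set limit at 5 µM in the primary screen, cut at about 50% in these data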;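 also: plate controls were negative control wells for no effect and 2.5 mM tranylcypromine positive control for full effect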
CYP2C19 activ = human CYP2C19 activators, primary screen, biochemical, luminescence; Cytochrome P450 2C19 (Homo sapiens), P33261; activation factor at 5 µM; 96,000 tested, under 10 active; recombinant CYP2C19, luciferin-H EGE luminescence; hits give high values; 0 = fully inhibited enzyme, 1 = untreated enzyme;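 active = activation factor of at least 2 at 5 µM in the primary screen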;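 also: 0 = wells with 2.5 mM tranylcypromine and 1 = vehicle-only wells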
CYP2C9 inhib = blockers of cytochrome P450 2C9 activity – biochemical, luminescence, ADME assay, primary screen | inhibition, % at 5 µM | AID 777, 2007 | P11712 | CYP2C9 Supersomes, luciferin-H conversion | actives 20% (n = 96,000);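 active = blocking of liver enzyme CYP2C9 beyond about 50% at 5 µM, limit read from the data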
* marks the source's active call; other numbers are inactive results; / = no result given. Rule as the data show it, unless noted: active = inhibition above about 30%; inactive = the rest.

SMILES	PostGolgi ctrl	CYP2C9 act	PostGolgi yeast	CYP2C19 inhib	CYP2C19 activ	CYP2C9 inhib
Cc1csc2nc(CCNS(=O)(=O)c3cccs3)cn12	0	1.2	-2	70*	0.3	-21
CC(Oc1ccccc1)C(=O)Nc1cccc(-c2nc3ccccc3[nH]2)c1 (configuration not stated)	15	0	-6	79*	0.2	98*
O=C(Nc1ccccc1)N1CCCC(c2nc(-c3cccs3)no2)C1 (configuration not stated)	27	0.5	2	87*	0.1	48
Cc1ccc(O)c(NC(=O)c2cccc(NC(=O)c3ccco3)c2)c1	12	1	-6	53*	0.5	2
CCS(=O)(=O)c1nnnn1-c1ccccc1S(C)(=O)=O	20	1.1	9	11	0.9	-8
CC(=O)c1ccc(NC(=O)CN2C(=O)COc3ccc(Cl)cc32)cc1	8	1	-2	75*	0.2	-2
COCCCNC(=O)CS(=O)Cc1nc(-c2cccc(OC)c2)oc1C (configuration not stated)	8	0.5	6	7	0.9	46
CCC1CCCCN1CC(=O)Nc1cc(C)nn1-c1nc(C)cc(C)n1 (configuration not stated)	7	0.1	8	52*	0.5	93*
COC(=O)C(C(=O)OC)N1C(=O)CCC1=O	11	1	7	-11	1.1	-4
CCC(C)(C)n1nnnc1C(c1cc2cc(C)cc(C)c2[nH]c1=O)N1CCN(Cc2ccc3c(c2)OCO3)CC1 (configuration not stated)	37*	0.2	18	26	0.7	80*
Cc1cc(NS(=O)(=O)c2ccccc2)c(C)c(Cl)c1O	19	2.8*	13	99*	0	-182
COCCCNC(=O)c1cc(C(=O)c2c(-c3c(Cl)cccc3Cl)noc2C)c[nH]1	11	0.9	0	-4	1	8
Cn1c(=O)oc2cc(S(=O)(=O)NCc3ccccn3)ccc21	2	1	-1	24	0.8	-5
CC(C)Oc1ccc(N2CC(C(=O)OCC(=O)NCc3ccccc3)CC2=O)cc1 (configuration not stated)	16	0.9	-1	-9	1.1	15
O=C(CN1/C(=C(/O)c2ccccc2)C(=O)c2ccccc2S1(=O)=O)c1ccccc1	9	0.5	-13	11	0.9	48
S=c1[nH]c2cc(Cl)ccc2s1	15	0.8	2	7	0.9	17
Cc1cc(C(=O)COc2ccc(-c3nnco3)cc2)c(C)n1Cc1ccccc1	21	0.4	4	60*	0.4	62*
O=C(CNC(=O)c1ccco1)OCN1C(=O)c2ccccc2C1=O	3	1	10	-5	1	-4
Cc1cc(C)nc(NC(=O)CSc2nn(C)c(=S)s2)n1	-5	1.2	40*	6	0.9	-17
Cc1cc(OC(=O)c2ccccc2Br)cc(=O)n1C	6	1.3	2	6	0.9	-30
Cc1cc(=O)n2nc(N3CCC(C(=O)NC(C)c4ccccc4)CC3)sc2n1 (configuration not stated)	11	0.9	-8	-4	1	5
CC(C)Sc1nnc(-c2c[nH]c3ccccc23)n1C	3	0.8	-1	68*	0.3	19
COc1cc2c(cc1OC)CN(C(=O)CSc1nc(N)c(C#N)cc1C#N)CC2	12	0.9	6	-8	1.1	5
COc1ccc(/C(C)=N/NC(=O)c2ccc(N(C)C)cc2)cc1	21	0.9	-5	1	1	9
O=C(c1cn(-c2ccccc2)nc1-c1ccc(F)cc1)N1CCOCC1	14	0.7	-3	16	0.8	32
SMILES	PostGolgi ctrl	CYP2C9 act	PostGolgi yeast	CYP2C19 inhib	CYP2C19 activ	CYP2C9 inhib
COC(=O)CCc1c(C)[nH]c(C(=O)OCc2ccccc2)c1C	31*	0.6	13	62*	0.4	36
O=C(NCCN1CCOCC1)c1ccccc1-c1ccccc1	12	0.9	-1	15	0.9	14
O=c1oc2ccccc2cc1-c1cn2cccnc2n1	-2	0.8	9	57*	0.4	25
Cc1ccc2nc(Cl)c(CN(C(=O)c3cnccn3)C3CCCCC3)cc2c1	22	0.7	5	-2	1	30
CCN(CC)S(=O)(=O)c1ccc(-c2nnc(SCc3nnc(-c4ccccc4)o3)o2)cc1	-4	0.8	3	46	0.5	15
COc1ccc(NC(=O)C(c2ccc(C)cc2)N(C)C(=O)c2cnccn2)cc1 (configuration not stated)	8	0.5	10	52*	0.5	53*
Cc1c(C(=O)Nc2ccc(Oc3ccccc3)cc2)sc2nc3n(c(=O)c12)CCC3	31*	0.5	15	8	0.9	48
Cc1cc(C)nc(SCC(=O)c2ccc([N+](=O)[O-])cc2)n1	0	0.8	-1	92*	0.1	20
O=C(NCCSc1ccccc1)c1ccccc1	6	0.5	28	84*	0.2	45
O=C(Cn1c(=O)n(Cc2ccccc2)c(=O)c2ccccc21)NCc1ccco1	1	0.8	0	52*	0.5	25
Cc1cnc(SCCc2ccncc2)nc1C	0	0.6	1	76*	0.2	45
O=C(Oc1ccc(Cl)c2ccccc12)N1CCCCC1	16	0.6	4	15	0.9	42
Cc1ccc(S(=O)(=O)N(CC(=O)N/N=C/c2cccc3c2OCCO3)c2ccccc2F)cc1	-1	0.1	23	82*	0.2	94*
COC(=O)c1ccccc1NC(=O)CNC(=O)c1ccco1	2	0.7	-4	33	0.7	31
CCOc1ccccc1N1CCN(C(=O)c2ccncc2)CC1	0	0.3	2	99*	0	67*
N#CC1=C(SCc2ccccc2)NC2=C(C(=O)CCC2)C1c1ccc2c(c1)OCO2 (configuration not stated)	20	0.6	-3	40	0.6	43
COCCNC(=O)CCSCc1ccccc1F	5	0.9	-4	37	0.6	7
O=C(CCS(=O)(=O)c1ccc(Br)s1)NC1CCCCCC1	11	1	-25	-10	1.1	2
Cc1ccc(-c2nc(C3CCN(S(=O)(=O)c4ccc(C(F)(F)F)cc4)CC3)no2)cc1	-8	0.6	7	7	0.9	43
